# Screening data as filed in PubChem.
# A selection: hits, their analogues and other compounds. The true share with any hit is near 2.8%.
# Pol iota inh = blocks human DNA polymerase iota activity. Pol iota fluorescent replication assay, 10 min. Potency, µM (doses to about 115 µM), for inactives: at the highest dose activity, negative = inhibition, usual class: inhibitors. actives 1% (n = 390,000). AID 588590; further: potency means the concentration at half of the fitted maximal effect
#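 Fluorescent replication assay read twice, at 0 min and 10 min after adding 50 nM (final) substrate. Enzyme (10 nM) and compounds were first incubated 15 min at room temperature; enzyme-free buffer wells were negative controls.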
# WRN helicase inh = WRN helicase (human) inhibition. Q14191. actives 0.46% (n = 360,000). AID 651768. Potency, µM (highest dose often 114 µM), for inactives: at the highest dose activity change, negative = inhibition, most hits filed as inhibitors. WRN helicase unwinding, fluorescent forked duplex, kinetic; further: potency means the concentration at half of the fitted maximal effect; on the % scale 0 is the no-effect control and ±100 the full control effect; nearly all actives have a fitted effect of over 55% in size
#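 Kinetic red-fluorescence monitoring (525/598 nm) tracks WRN helicase activity after 100 nM fluorophore-quencher forked duplex and 2 mM ATP are added to 20 nM enzyme pretreated 15 min at room temperature with compound.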
# POLK inh = inhibitors of human DNA polymerase kappa. purified Pol kappa, fluorescent DNA synthesis assay, 10 min. AID 588579. Potency, µM (doses to about 107 µM), for the others: at the top dose activity, negative = inhibition, most hits filed as inhibitors. Q9UBT6. actives 0.53% (n = 400,000); further: potency means the concentration at half of the fitted maximal effect; on the % scale 0 is the no-effect control and ±100 the full control effect
#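 10 nM Pol kappa was preincubated with compounds for 15 min at room temperature. Reaction started with 50 nM (final) substrate. Fluorescence read kinetically at 0 and 10 min.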
# PI5P4Ka inh = inhibitors of human PI5P4K alpha. AID 652105. P48426. PI5P4Kalpha enzyme, ADP-Glo luminescence, 60 min; stronger effect = lower value. max response, %. actives 1.2% (n = 330,000); active means max response of -50% or lower; inconclusive means between -30% and -50%; inactive means -30% or higher; further: value at the top dose of about 77 µM; on the % scale 0 is the no-effect control and ±100 the full control effect
#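 Reactions run in 0.038 M HEPES pH 7.4, 0.28 mM EGTA, 0.1% CHAPS and 5% DMSO, with PI5P4Kalpha, substrate, compound and 5 microM ATP final, one hour at room temperature. Readout is ADP-Glo luminescence.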
# Pol beta inh = blocks human DNA polymerase beta activity | P06746 | AID 485314 | Potency, µM (top dose mostly 114 µM), for the others: top-dose activity change, negative = inhibition, actives largely listed as inhibitors | actives 1.3% (n = 340,000) | Pol beta primer extension/strand displacement, fluorescence kinetic; further: potency means the concentration at half of the fitted maximal effect; on the % scale 0 is the no-effect control and ±100 the full control effect
#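 10 nM enzyme + cpd, 15 min RT; start with substrate 50 nM final; read 0 min and after 10 min RT. Corrected, normalized data; 4-parameter Hill curve fit.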
# POLH inh = DNA polymerase eta (human) inhibition; recombinant Pol eta, fluorescent DNA replication assay; Potency, µM (titrated, usually from 114 µM), inactives show top-dose activity change, negative = inhibition, most hits filed as inhibitors; actives 1.2% (n = 390,000); AID 588591; further: potency means the concentration at half of the fitted maximal effect; on the % scale 0 is the no-effect control and ±100 the full control effect
#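 Pol eta (10 nM) was preincubated with compounds for 15 min at room temperature, after which fluorescent replication substrate (50 nM final) was added to start the reaction. Fluorescence was read kinetically at 0 and 10 min.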
# * marks the source's active call; other numbers are inactive results; ? = inconclusive; / = no result shown; [ ] = another dose, or the depositor's remark. Unless noted, the call rests on the fitted dose curve; in most records, active means well fitted curve in the direction sought with a large enough effect; inconclusive means small, poorly fitted or top-dose-only effect, or another doubt; inactive means no such curve, though single readings can be large; an effect the other way counts as inactive or inconclusive.
SMILES,Pol iota inh,WRN helicase inh,POLK inh,PI5P4Ka inh,Pol beta inh,POLH inh
O=C1C=C(c2ccc(C(=O)O)c(Cl)c2)C[C@@H](c2ccc3c(c2)OCO3)C1,?,-2.5%[11.6 µM],?,?,/,50.1µM*
CSc1cccc(NC(=O)c2cc3c(COC(C)=O)cnc(C)c3oc2=O)c1,-0.1%,/,-5.7%[60.1 µM],/,-0.4%,-12.8%
COCCCn1c(SCC(=O)OC2CCCCC2)nnc1-c1cccs1,100µM*,-8.6%,-20.1%,/,2.7%,-12.4%
O=C1C=C(O)CC(c2cccs2)C1 (stereo unspecified),?,-18.3%,-39.4%,/,28.2µM*,-28.4%
COc1cccc(CNC(=O)C2CCN(S(=O)(=O)c3ccc4c(c3)CCCN4C(C)=O)CC2)c1,28.3%,/,-1.7%[60.1 µM],/,-19.3%,-17.7%
S=c1nc2[nH]c3ccccc3c2n[nH]1,21.2%,-26.9%,-14.1%,-50.1*,/,-12.1%
Cc1ncc(CO)c2c1Oc1nc(-c3ccccc3)nc(SCC(=O)N(C)c3ccccc3)c1C2,/,/,/,/,56.2µM*,/
COC1=C(Nc2ccc(C)cc2)C(=O)c2ccccc2C1=O,?,-27.6%,-15.7%,2.0,?,-13.6%
Cc1ccc(-c2c(C#N)c(N)n3c(nc4ccccc43)c2C#N)cc1,?,-25.9%,-10.5%,-21.7,-9.8%,?
Cc1nc2ccc(-c3nc4ccccc4[nH]3)cc2[nH]1,?,-11.4%,-36.6%,-0.5,12.6µM*,-3.9%
Cc1ccc(NC(=O)c2ccc(Cl)c(N3C(=O)C=CC3=O)c2)cc1,2.4%,50.1µM*,-9.5%,-68.0*,1.0%,-2.6%
C#Cc1ccc([C@@H]2C=C(C(=O)O)O[C@H](OCc3ccc(CO)cc3)C2)cc1,?,-30.5%,?,-1.8,22.4µM*,39.8µM*
O=c1ccsn1Cc1ccccc1,25.1µM*,50.1µM*,-0.2%,?,4.2%,-14.1%
C[C@@H]1CN([C@H](C)CO)S(=O)(=O)c2ccc(Br)cc2O[C@@H]1CN(C)C(=O)NC1CCCC1,/,0.7%,/,-8.3,/,-13.6%
Cc1ccccc1-c1nn[nH]n1,6.0%,8.3%,-12.4%,/,11.2%,1.5%
O=C(NCc1ccco1)c1cc(=O)c2ccccc2o1,-12.4%,1.6%,-8.6%,-1.3,-18.2%,-2.8%
COCN(C#N)c1nc(N(C)C)nc(N(C)C)n1,95.0%,7.2%,-3.5%,0.6,-0.6%,-21.2%
O=c1cc(CN2CCN(Cc3ccccc3)CC2)c2ccc(O)c(O)c2o1,?,?,?,27.7,2.51µM*,10µM*
CCOC(=O)c1cc2c(=O)n3ccccc3nc2n(Cc2ccco2)c1=NC(=O)c1cccnc1,?,?,-37.5%,-16.4,17.8µM*,?
Cc1c(-c2nc(-c3ccc4c(c3)OCO4)no2)nnn1-c1cccc(C(F)(F)F)c1,19.1%,/,-0.9%,/,21.9%,/
Cc1cccc(-c2nc3c(c(SCC(=O)N4CCOCC4)n2)Cc2c(CO)cnc(C)c2O3)c1,?,-16.7%,-1.2%,-4.8,-17.3%,?
CCOC(=O)c1c(C)oc2c1c(C(c1ccncc1)N1CCOCC1)c(O)c1ccccc12 (stereo unspecified),4.0%,-10.3%,-5.5%,-21.8,-13.2%,?
COCCCn1c(=NC(=O)c2ccccc2)c(C#N)cc2c(=O)n3cccc(C)c3nc21,182.7%,-25.5%,-3.8%,-6.8,7.5%,-13.1%
CCCSc1oc(-c2ccco2)nc1S(=O)(=O)c1ccc(Cl)cc1,?,/,-17.6%,/,-19.4%,-5.1%
CCc1nc2sccc2c(=O)[nH]1,27.5%,-1.7%,5.8%,-2.0,0.8%,-8.2%
Cc1nc2ccc(NC(=S)NC3CC3)cc2nc1C,56.7%,4.2%,-16.2%,-7.4,2.9%,-11.4%
CCn1c(SCC(=O)Nc2sccc2C(N)=O)nnc1C1CC1,56.2µM*,2.2%[11.6 µM],?,?,/,-9.2%
CCOc1ccccc1C(=O)OCC(=O)Nc1cccc(S(=O)(=O)NC2=NCCCCC2)c1,4.8%,-4.4%,-18.9%,2.3,/,-13.2%
COc1ccc(OC)c(CN2CCN(C(=O)c3cc(S(=O)(=O)N4CCOCC4)ccc3C)CC2)c1,31.0%,14.7%,2.5%,1.7,/,-13.9%
